Screening results as filed in PubChem.
Rv3671c protease: inhibitors of M. tuberculosis serine protease Rv3671c; P9WHR9; inhibition, % at 5.96 µM; 0.048% of 320,000 active; AID 2606; in the data active means inhibition above about 38%;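 further: extracellular domain of Rv3671c used as enzyme; 0% = enzyme with DMSO and 100% = no enzyme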
Target sequence (P9WHR9 whole entry, looked up, the tested form may be a part): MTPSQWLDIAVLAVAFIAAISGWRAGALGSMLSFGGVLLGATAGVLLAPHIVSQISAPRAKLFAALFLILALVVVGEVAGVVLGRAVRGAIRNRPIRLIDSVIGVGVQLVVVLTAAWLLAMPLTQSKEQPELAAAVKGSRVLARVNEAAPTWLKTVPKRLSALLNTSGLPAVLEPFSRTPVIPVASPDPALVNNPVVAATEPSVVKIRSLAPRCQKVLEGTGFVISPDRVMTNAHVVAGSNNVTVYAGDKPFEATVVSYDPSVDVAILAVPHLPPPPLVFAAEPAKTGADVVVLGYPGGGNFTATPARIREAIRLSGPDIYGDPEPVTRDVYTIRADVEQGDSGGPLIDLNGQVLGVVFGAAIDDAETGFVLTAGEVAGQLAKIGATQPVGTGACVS
FadD28 binding: inhibitors of Mycobacterium tuberculosis FadD28 bisubstrate binding | 0.22% of 360,000 active | inhibition, % at 12.5 µM | FadD28 bisubstrate probe binding, fluorescence polarization; in the data active means inhibition above about 8.5%, passing the limit was not always enough; inconclusive means no clear call, values can overlap the other calls
UGM FP inh: blocks M. tuberculosis UGM enzyme; purified UGM, fluorescence polarization probe displacement; inhibition, % at 10 µM; 0.06% of 320,000 active; P9WIQ1; in the data active means inhibition above about 10%, passing the limit was not always enough; inconclusive means no clear call, values can overlap the other calls
PrP 5UTR inh: suppresses PrP 5' UTR mRNA reporter expression; cell-based PrP 5' UTR mRNA reporter, plate reader; 0.35% of 340,000 active; inhibition, % (test concentration not listed); in the data active means inhibition above about 52%; further: 0 = median of the neutral control wells
Mtb bLac sens: beta-lactam sensitization of Mtb H37Rv. inhibition, % at 25 µM. AID 434955. M. tuberculosis H37Rv growth with meropenem, percent inhibition. 0.27% of 330,000 active; call rule not given here;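 further: growth measured after seven days incubation then overnight dye step; 0% = bacteria only wells and 100% = bacteria with antibiotic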
BH1578 lux ind: inducers of Vibrio cholerae quorum light production without autoinducers. V. cholerae BH1578 lux reporter, luminescence, 6 h. activation, % at 18.7 µM. 0.16% of 350,000 active. AID 588436; in the data active means activation mostly above about 9.7%, no sharp cut-off; inconclusive means no clear call, values can overlap the other calls; inactive means mostly below about 3.7%
* marks the source's active call; other numbers are inactive results. Shown are actives, neighbours in structure and some others; about 0.76% of the full set was active somewhere.

For CC1(C)CC(=O)C2=C(C1)NC(=O)CC2c1ccc(F)cc1 (stereo not drawn) the results were Rv3671c protease -3.7, FadD28 binding -7.8, UGM FP inh 0.3, PrP 5UTR inh -15.5, Mtb bLac sens -0.6 and BH1578 lux ind 30.2*.
`COc1cc(/C=C2\SC(=S)N(CCCCC(=O)O)C2=O)ccc1OS(=O)(=O)c1ccc(C)cc1` gave Rv3671c protease -12.2, FadD28 binding 24.3*, UGM FP inh 4.5, PrP 5UTR inh -17.6, Mtb bLac sens 46.4 and BH1578 lux ind -1.2.
Screening O=C(c1cccs1)c1no[n+]([O-])c1C(=O)c1cccs1 returned Rv3671c protease 0.7, FadD28 binding -1.0, UGM FP inh 11.4*, PrP 5UTR inh -9.2, Mtb bLac sens 6.2 and BH1578 lux ind inactive.
`Cc1ccc(S(=O)(=O)N2CCOCC2)s1` gave Rv3671c protease 0.5, FadD28 binding -3.5, UGM FP inh 0.6, PrP 5UTR inh -4.8, Mtb bLac sens 1.1 and BH1578 lux ind inactive.
For CC1(C)CC(NC(=O)c2cc(S(=O)(=O)N3CCCCC3)ccc2Cl)CC(C)(C)N1 the results were Rv3671c protease 0.7, FadD28 binding -5.4, UGM FP inh 3.3, PrP 5UTR inh -28.6, Mtb bLac sens -7.0 and BH1578 lux ind 0.2.
CCc1ccc(N(CC(=O)Nc2ccccc2C(=O)N2CCCC2)S(C)(=O)=O)cc1 was read as Rv3671c protease 1.7, FadD28 binding -1.7, UGM FP inh -2.8, PrP 5UTR inh -9.6, Mtb bLac sens 10.0 and BH1578 lux ind 0.4.
For O=c1ccc2cc3c([nH]c4ccc(Br)cc43)oc-2c1O the results were Rv3671c protease -15.0, FadD28 binding 21.5*, UGM FP inh 3.4, PrP 5UTR inh -22.6, Mtb bLac sens 25.6 and BH1578 lux ind -0.3.
C/C(=N/Nc1ccc(C(=O)O)cc1)c1ccc2c(c1)Nc1ccccc1S2 was read as FadD28 binding 19.9*, PrP 5UTR inh -30.0 and BH1578 lux ind inactive.
For O=C(NCCSCc1ccc(Cl)cc1Cl)c1ccc(CN2CCOCC2)cc1 the results were Rv3671c protease -2.6, FadD28 binding 43.1*, UGM FP inh 0.9, PrP 5UTR inh -11.4, Mtb bLac sens -1.8 and BH1578 lux ind 0.0.
For O=C1CC(=Nc2ccc([N+](=O)[O-])cc2)NN1c1c(Cl)cc(Cl)cc1Cl the results were FadD28 binding 14.7* and BH1578 lux ind -4.8.
Cc1cc2c(SCC(=O)Nc3cccc(O)c3)ncnc2s1 was read as FadD28 binding 19.0*, PrP 5UTR inh -6.5 and BH1578 lux ind -0.8.
`COc1ccc(/C(C)=N/Nc2cccc(C(=O)O)c2)cc1OC` gave Rv3671c protease 11.3, FadD28 binding 0.2, UGM FP inh -0.8, PrP 5UTR inh -10.3, Mtb bLac sens 1.6 and BH1578 lux ind -0.6.
For O=C(CNc1cccc2ccccc12)N/N=C/c1ccc(C(=O)O)cc1 the results were Rv3671c protease -1.4, FadD28 binding 38.2*, UGM FP inh 0.2, PrP 5UTR inh -26.4, Mtb bLac sens 8.4 and BH1578 lux ind -0.1.
For CCOCCc1nnc(NC(=O)Cc2c(F)cccc2Cl)s1 the results were Rv3671c protease -5.6, FadD28 binding -0.7, UGM FP inh -3.9, PrP 5UTR inh -4.5, Mtb bLac sens -8.5 and BH1578 lux ind inactive.
`COc1ccccc1CNc1ccc(Br)cn1` gave Rv3671c protease -7.8, FadD28 binding -1.4, UGM FP inh -1.6, PrP 5UTR inh -46.8, Mtb bLac sens 42.9 and BH1578 lux ind -6.2.
For CCCCCCNC(=O)C(C#N)c1nc2ccccc2nc1N1CCOCC1 (stereo not drawn) the results were Rv3671c protease 1.3, FadD28 binding -1.8, UGM FP inh 14.0*, PrP 5UTR inh -1.0 and Mtb bLac sens 2.1.
For COc1ccccc1C(=O)Nc1cccc(NC(=O)c2ccccc2C)c1 the results were FadD28 binding -4.5, UGM FP inh -1.4, PrP 5UTR inh -17.2, Mtb bLac sens -5.6 and BH1578 lux ind -0.2.
c1ccc2nc(-c3ccncc3)ccc2c1 was read as Rv3671c protease -9.4, FadD28 binding -2.5, UGM FP inh 0.5, PrP 5UTR inh -44.5, Mtb bLac sens -2.5 and BH1578 lux ind -0.4.
`CC(=O)N1CCN(S(=O)(=O)c2cccc(C(=O)NNC(=O)Cn3nc(C)cc3C)c2)CC1` gave Rv3671c protease 5.6, UGM FP inh 10.4*, PrP 5UTR inh -4.6, Mtb bLac sens -1.6 and BH1578 lux ind inactive.
For O=C(c1ccc(S(=O)(=O)Nc2ccccc2)cc1)N1CCCCCCC1 the results were Rv3671c protease -8.3, FadD28 binding 0.2, UGM FP inh 0.7, PrP 5UTR inh -4.2, Mtb bLac sens -20.3 and BH1578 lux ind inactive.
For COCCNC(=O)C1(C)CCCN(Cc2ccc(-c3ccccc3)o2)C1 (stereo not drawn) the results were FadD28 binding 0.3 and BH1578 lux ind -3.3.
COc1ccc(NC(=O)CSc2nncn2C)cc1OC was read as Rv3671c protease -1.4, FadD28 binding -5.0, UGM FP inh -1.8, PrP 5UTR inh -19.3, Mtb bLac sens -10.4 and BH1578 lux ind 16.7*.
For COc1ccc(NC(=O)CSc2nnc(-c3cccc(O)c3)o2)cc1 the results were Rv3671c protease -0.7, FadD28 binding 1.1, UGM FP inh 4.0, PrP 5UTR inh -57.5, Mtb bLac sens -6.8 and BH1578 lux ind -0.2.
Screening COc1ccc(C(=O)NCc2cccs2)cc1S(=O)(=O)N1CCOCC1 returned Rv3671c protease 5.4, FadD28 binding 0.9, UGM FP inh 1.4, PrP 5UTR inh -9.3, Mtb bLac sens -6.2 and BH1578 lux ind 4.3.
For CCc1cccc2c(C(=O)CN3C(=O)C(=O)N(C4CCCC4)C3=O)c[nH]c12 the results were Rv3671c protease 5.3, FadD28 binding 14.0*, UGM FP inh 1.3, PrP 5UTR inh -21.5, Mtb bLac sens -3.0 and BH1578 lux ind inactive.
`Cc1cccc(C)c1NC(=O)COC(=O)c1c2c(nc3ccccc13)/C(=C\c1ccc3c(c1)OCO3)CCC2` gave Rv3671c protease 3.0, FadD28 binding -3.3, UGM FP inh 19.0*, PrP 5UTR inh -4.5, Mtb bLac sens -2.4 and BH1578 lux ind -0.3.
Screening Cc1ccc(NC(=O)CN2C(=O)N/C(=C/c3cc(C)n(-c4cccc(C(=O)O)c4)c3C)C2=O)cc1 returned FadD28 binding 48.6*, PrP 5UTR inh -9.6 and BH1578 lux ind inactive.
